In PubChem BioAssay (NCATS):
Inconclusive results are not listed. Unmarked numbers belong to inactive results. Calls of active or inactive are those of the source. Calls follow the shape of the dose curve; as a rule, active = well fitted inhibition curve with a large enough effect; inconclusive = small, poorly fitted or top-dose-only effect, or effect the other way; inactive = flat fitted curve, though single readings scatter.

Experiment: Quantitative high throughput screen for delayed death inhibitors of the malarial parasite plastid, 48 hour incubation (AID 488752); also: nearly all actives have a fitted effect of over 65% in size
Conditions: Plasmodium falciparum growth; series mostly up to 28.7 µM; activity change, negative = inhibition: at the top concentration
Description: NIH Molecular Libraries Probe Production Network [MLPCN]
NIH Chemical Genomics Center [NCGC]
Assay Provider: David Fidock and Eric Ekland, Columbia University
The goal of this screen is to discover new antimalarial compounds that act by inhibiting the development of the apicoplast in the malarial parasite Plasmodium falciparum. The biochemical processes that make this organelle essential for erythrocytic stage parasites are not well understood. However, antibiotics, such as azithromycin and tetracycline, which target the apicoplast translational machinery, have a potent antimalarial effect.
We have developed a cell-based assay that measures parasite growth based on the expression of an integrated copy of a firefly luciferase reporter. To detect small molecules that cause this 'delayed death' phenotype, erythrocytes infected with the luciferase-expressing parasites were incubated with compounds for either one or two generations, corresponding to 48 and 96 hours, respectively. Compounds that inhibit parasite growth in the second generation, but not the first, should be enriched in antimalarials that target the apicoplast. Growth inhibition is detected by a decrease in luciferase activity
Four microliters of culture medium (RPMI 1640 with 0.5% w/v Albumax (GIBCO), 24 mM sodium bicarbonate and 10 ug/mL gentamycin) were dispensed by a Multi-drop Combi into white solid 1536-well plates (Grenier) and 23 nL compound was added by a pin tool. Four microliters of infected erythrocytes (2% hematocrit, 0.1% parasitemia final concentration) in culture medium were dispensed and the plates incubated for 48 hours at 37 C in 5% CO2. Two microliters of luciferase detection reagent was added and luminescence was detected by a ViewLux (PerkinElmer) reader
% is scaled to controls: 0 for no effect and ±100 for the full control effect; potency is read from the fitted curve at half-maximal effect.

Row | SMILES | activity change, negative = inhibition [%] | Potency
1 | NCC(CP(=O)(O)O)c1ccc(Cl)cc1 (stereo not given) | 1.11 | 
2 | NC(=O)c1cc(N2CC2)c([N+](=O)[O-])cc1[N+](=O)[O-] | 9.02 | 
3 | CC(N)Cc1c[nH]c2ccc(OCc3cccs3)cc12 (stereo not given) | -27.4 | 
4 | NC(CCCCCP(=O)(O)O)C(=O)O (stereo not given) | 1.78 | 
5 | COc1ccc2[nH]c3c(c2c1)CCNC3 | 2.27 | 
6 | C#CCN[C@H](C)Cc1ccccc1 | -3.45 | 
7 | NC(N)=NOCC[C@H](N)C(=O)O | 10.3 | 
8 | C=CCN1C[C@@H](C)N([C@H](c2ccc(C(=O)N(CC)CC)cc2)c2cccc(OC)c2)C[C@@H]1C |  | 5.22 µM (active)
9 | Cc1o[nH]c(=O)c1CC(N)C(=O)O (stereo not given) | 8.59 | 
10 | c1ccc2cc(CC3=NCCN3)ccc2c1 | 13.8 | 
11 | COc1ccc(OC)c(C(O)C(C)N)c1 (stereo not given) | 11.1 | 
12 | C[N+]1(C)CCC(OC(=O)C(c2ccccc2)c2ccccc2)CC1 |  | 9.28 µM (active)
13 | C[C@@H]1O[C@H](C[N+](C)(C)C)CS1 | -27.1 | 
14 | CCCN(CCC)[C@H]1CCc2c(F)ccc(O)c2C1 |  | 2.94 µM (active)
15 | N[C@@H](CCl)C(=O)O | -0.278 | 
16 | CN1CCc2cccc(Cl)c2CC1 | 0.503 | 
17 | Cc1c2ccncc2c(C)c2c1[nH]c1ccccc12 |  | 1.85 µM (active)
18 | CN1C2CCC1CC(OC(c1ccccc1)c1ccc(Cl)cc1)C2 (stereo not given) |  | 6.57 µM (active)
19 | CC(Cc1ccc(OCC(=O)O)cc1)NCC(O)c1cccc(Cl)c1 (stereo not given) | 5.98 | 
20 | COc1cc(CC(C)N)c(OC)cc1I (stereo not given) | -13.7 | 

Row | SMILES | activity change, negative = inhibition [%] | Potency
21 | CNC(=O)OCC[N+](C)(C)C | -2.64 | 
22 | CCOC(=O)c1ncn2c1[C@@H]1CCCN1C(=O)c1cc(OC)ccc1-2 | 16.2 | 
23 | CCN(CC)c1ncnc2c1ncn2[C@@H]1O[C@H](COP(=O)(O)OP(=O)(O)C(Br)(Br)P(=O)(O)O)[C@@H](O)[C@H]1O | -8.21 | 
24 | CCCCCCC(C)(C)c1ccc([C@@H]2C[C@H](O)CC[C@H]2CCCO)c(O)c1 |  | 11.7 µM (active)
25 | CN1C2CCC1CC(OC(c1ccccc1)c1ccccc1N)C2 (stereo not given) | -16.8 | 
26 | C=CCN1CCC23c4c5ccc(O)c4O[C@H]2C(=O)CC[C@@]3(O)C1C5 (stereo not given in full) | -11.3 | 
27 | COc1ccc2c(c1)C13CCCCC1C(C2)N(C)CC3 (stereo not given) | -12.3 | 
28 | O=P(O)(O)C(Cl)(Cl)P(=O)(O)O | 0.773 | 
29 | C=CCN1CC[C@]23c4c5ccc(O)c4O[C@@H]2/C(=N/N=C2\CC[C@@]4(O)C6Cc7ccc(O)c8c7[C@@]4(CCN6CC=C)[C@@H]2O8)CC[C@@]3(O)C1C5 |  | 3.29 µM (active)
30 | CCCn1c(C)c(C(=O)c2ccc3ccccc3c2)c2ccccc21 | -2.39 | 
31 | c1ccc2c(N3CCNCC3)cccc2c1 | -3.44 | 
32 | O=[N+]([O-])c1ccc2nc(N3CCNCC3)ccc2c1 | -2.65 | 
33 | CN(N=O)c1ccc(O)c(O)c1 | -10.3 | 
34 | NC(=O)c1ccc(OCC(O)CN2CC=C(c3ccc(F)cc3)CC2)cc1 (stereo not given) | -19.1 | 
35 | OC1CCCCC1N1CCC(c2ccccc2)CC1 (stereo not given) | -4.48 | 
36 | CCCN1CCCC2Cc3[nH]ncc3CC21 (stereo not given) | -11.2 | 
37 | CC1OC1P(=O)(O)O (stereo not given) | 6.32 | 
38 | CC(C)(C)c1cc(C=C(C#N)C#N)cc(C(C)(C)C)c1O |  | 1.47 µM (active)
39 | Cc1[nH]c2ccc(O)cc2c1CCN | 6.07 | 
40 | CC(C)NP(=O)(NC(C)C)OP(=O)(NC(C)C)NC(C)C | 14.2 | 
